Compound activity from PubChem BioAssay.
T cruzi growth-1 = T. cruzi intracellular proliferation inhibitors, primary screen, cell-based, beta-gal Tulahuen parasites, NIH3T3 host, luminescence; T. cruzi beta-gal in NIH3T3, GalScreen luminescence, 90 h; inhibition, % at 8.34 µM; actives 5.9% (n = 77,000); AID 624255, 2012;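 active means mean inhibition above about 93%, with at least 55% of replicates each passing it, limit read from the data, passing the limit was not always enough; inconclusive means only one of those two conditions holds; inactive means neither condition holds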
C diff HTS = C. difficile growth inhibitors, primary screen, HTS; Clostridium difficile clinical isolate growth, OD600, 24 h; stronger effect = lower value; growth activity, negative = inhibition, % at 16 µg/mL (by protocol); actives 0.25% (n = 86,000); AID 1259249, 2017;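 active means mean growth activity at or below -80% and every replicate also at or below -80%; inconclusive means mean at or below -80% but some replicate above -80%; inactive means mean growth activity above -80%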
Pf Dd2 growth = P. falciparum Dd2 growth inhibitors, primary screen, SYBR Green fluorescence, single dose replicates. activity change, % at 10 µM. actives 2.3% (n = 94,000). 72 h; stronger effect = lower value; in the data active means activity change below about -80%; inconclusive means no clear call, values can overlap the other calls
T cruzi growth-2 = T. cruzi intracellular proliferation inhibitors, confirmation, cell-based, NIH3T3 host, beta-gal parasite, luminescence, cherry-pick; AID 651739, 2012; T. cruzi beta-gal in NIH3T3, GalScreen luminescence, 90 h; shares compounds with T cruzi growth-1; inhibition, % at 8.35 µM; actives 72% (n = 5,600);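 active means mean replicate inhibition above about 95% and at least 55% of replicates individually reaching it, limit read from the data; inconclusive means only one of the two criteria is met; inactive means neither criterion is met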
T cruzi growth-3 = inhibitors of intracellular T. cruzi replication, confirmation, NIH3T3 host cells, beta-gal parasites, cherry-pick, set 2; shares compounds with T cruzi growth-1; AID 651740, 2012; inhibition, % at 2.09 µM; actives 21% (n = 5,600); T. cruzi beta-gal in NIH3T3, GalScreen luminescence, 90 h;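 active means mean inhibition above about 95%, with at least 55% of replicates also reaching it, limit read from the data; inconclusive means meets just one of the two conditions; inactive means meets neither condition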
3T3 cytotox = cytotoxicity in mouse NIH/3T3 fibroblasts, confirmation, cytotoxicity control for T. cruzi proliferation inhibitor project, cell-based, cherry-pick, single point; shares compounds with T cruzi growth-1; NIH/3T3 viability, CellTiter-Glo ATP luminescence, 90 h; cytotoxicity (signal decrease), % at 8.35 µM; actives 14% (n = 5,600); AID 651742, 2012;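 active means mean signal decrease across replicates above about 35% based on untreated-well scatter, with enough replicates individually passing, limit read from the data; inconclusive means no rule stated though some were filed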
NIH3T3 tox 2 = NIH/3T3 fibroblast cytotoxicity, confirmation, cytotoxicity control, cell-based, cherry-pick, single point, set 2; NIH/3T3 viability, CellTiter-Glo ATP luminescence, 90 h; shares compounds with T cruzi growth-1; AID 651744, 2012; inhibition, % at 24.9 µM; actives 56% (n = 5,600);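 active means mean loss of cell viability signal at or above a set limit, and enough replicates individually reaching it; inconclusive means meets only the mean limit or only the replicate share; inactive means meets neither condition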
Numbers stand for hits; – = inactive; ? = inconclusive; · = not tested or not shown; + = active, no number. Sampled rows, rich in hits. Any-hit rate of the full collection: about 6.8%.

SMILES	T cruzi growth-1	C diff HTS	Pf Dd2 growth	T cruzi growth-2	T cruzi growth-3	3T3 cytotox	NIH3T3 tox 2
C[C@@H]1CCCCO[C@H](CN(C)C(=O)Nc2ccc(C(F)(F)F)cc2)[C@H](C)CN([C@@H](C)CO)C(=O)c2cc(NC(=O)NC3CCCCC3)ccc2O1	117.4	–	–	109.5	–	–	?
CS(=O)(=O)N1[C@@H](C#N)[C@H](c2ccc(C#CC3CC3)cc2)[C@@H]1CO	–	–	–	·	·	·	·
CN(C)C(=O)c1cccc(-c2ccc3c(c2)[C@@H]2[C@@H](CCN2C(=O)Cc2ccccn2)[C@@H](CO)N3C)c1	–	–	–	·	·	·	·
CNC[C@@H]1Oc2cc(C#Cc3ccccn3)ccc2S(=O)(=O)N([C@@H](C)CO)C[C@H]1C	105.2	–	–	107.3	–	–	–
O=C(Nc1ccc(Cl)cc1)N[C@@H]1CC[C@H](CCn2cc(-c3ccccc3F)nn2)O[C@H]1CO	–	–	–	·	·	·	·
Cc1ccc(S(=O)(=O)N(C)C[C@@H]2OCCCC[C@@H](C)Oc3ccc(NC(=O)c4ccccc4)cc3C(=O)N([C@@H](C)CO)C[C@@H]2C)cc1	–	·	–	·	·	·	·
COc1ccc(NC(=O)N(C)C[C@@H]2Oc3ccc(NS(=O)(=O)c4c(C)noc4C)cc3CC(=O)N([C@H](C)CO)C[C@@H]2C)cc1	–	–	–	·	·	·	·
C[C@H]1CN([C@@H](C)CO)C(=O)c2c(c3ccccc3n2C)-c2ccccc2CO[C@@H]1CN(C)C(=O)c1ccccc1	–	·	–	·	·	·	·
COCC(=O)N1[C@H](C#N)[C@H](c2ccc(C#Cc3ccccc3F)cc2)[C@H]1CO	106	–	–	99	–	–	?
COc1ccc(-c2ccc([C@H]3[C@H](C#N)N(C(=O)C4CCCC4)[C@H]3CO)cc2)cc1	100.3	–	–	–	–	–	–
Cc1ccccc1S(=O)(=O)N1[C@H](C#N)[C@@H](c2ccc(-c3ccc(F)cc3)cc2)[C@@H]1CO	–	–	–	·	·	·	·
C[C@@H]1CCCCO[C@@H](CN(C)Cc2ccc(Cl)c(Cl)c2)[C@H](C)CN([C@H](C)CO)C(=O)c2cc(NC(=O)CCC(F)(F)F)ccc2O1	?	–	-88	–	104	–	103
Cc1noc(C)c1NC(=O)Nc1ccc2c(c1)C(=O)N([C@H](C)CO)C[C@@H](C)[C@H](CN(C)C(=O)Nc1ccc(C(F)(F)F)cc1)O2	–	–	–	·	·	·	·
C[C@@H]1CN([C@H](C)CO)C(=O)Cc2cc(NC(=O)c3ccncc3)ccc2O[C@H]1CN(C)S(=O)(=O)c1ccc(F)cc1	–	–	–	·	·	·	·
C/C=C/c1ccc2c(c1)O[C@H](CN(C)Cc1cccnc1)[C@@H](C)CN([C@H](C)CO)S2(=O)=O	106	–	–	103	100	48	71
COc1ccc(C#Cc2ccc3c(c2)[C@@H]2[C@@H](CCN2C(=O)c2ccccc2F)[C@@H](CO)N3C)cc1	–	–	–	·	·	·	·
O=S(=O)(c1ccccc1)N1CCCCN2[C@H](CO)[C@@H](c3ccc(C#Cc4ccccc4)cc3)[C@H]2C1	103	–	–	107	103	57	92
C[C@H](CO)N1C[C@H](C)[C@@H](CN(C)S(=O)(=O)c2ccc(C#N)cc2)OCc2ccccc2-c2c(n(C)c3ccccc23)C1=O	?	·	–	112	–	–	–
O=S(=O)(c1cccs1)N1CCCCN2[C@H](CO)[C@H](c3ccc(Br)cc3)[C@@H]2C1	114	–	–	100	–	–	30
COc1cccc(CNC(=O)C[C@H]2C=C[C@H](NS(=O)(=O)c3ccccc3OC)[C@@H](CO)O2)c1	–	–	–	·	·	·	·
CCNC(=O)C[C@@H]1CC[C@H]2[C@@H](COc3ccc(NC(=O)Nc4cccc(OC)c4)cc3C(=O)N2C)O1	–	–	–	·	·	·	·
CCC(=O)N(C)C[C@H]1Oc2ncc(-c3ccc(C)cc3)cc2C(=O)N([C@@H](C)CO)C[C@H]1C	–	–	–	·	·	·	·
C[C@@H]1CN([C@@H](C)CO)C(=O)c2cc(NS(=O)(=O)c3cn(C)cn3)ccc2O[C@H]1CN(C)S(=O)(=O)c1cn(C)cn1	–	·	–	·	·	·	·
CCC(=O)N1CCC2(CC1)CN(C(=O)Nc1ccc(F)cc1)[C@H](CO)c1c2c2ccc(OC)cc2n1C	·	–	–	·	·	·	·
C[C@@H]1CN([C@@H](C)CO)S(=O)(=O)c2ccc(-c3cccc(C#N)c3)cc2O[C@@H]1CN(C)C(=O)c1ccccc1	109	–	–	104	–	54	72
SMILES	T cruzi growth-1	C diff HTS	Pf Dd2 growth	T cruzi growth-2	T cruzi growth-3	3T3 cytotox	NIH3T3 tox 2
COc1ccc(S(=O)(=O)Nc2ccc3c(c2)C(=O)N([C@H](C)CO)C[C@@H](C)[C@@H](CN(C)S(=O)(=O)c2ccc(OC)cc2)O3)cc1	–	–	–	·	·	·	·
C[C@@H]1CN([C@@H](C)CO)S(=O)(=O)c2ccc(-c3cccc(C#N)c3)cc2O[C@H]1CN(C)C(=O)c1ccccc1	–	–	–	·	·	·	·
COCC#Cc1ccc2c(c1)O[C@@H](CN(C)S(=O)(=O)c1cccc(OC)c1)[C@H](C)CN([C@@H](C)CO)S2(=O)=O	–	–	–	·	·	·	·
C[C@@H]1CCCCO[C@@H](CN(C)Cc2ccc(Cl)c(Cl)c2)[C@@H](C)CN([C@H](C)CO)C(=O)c2cc(NC(=O)CCCCCC(=O)Nc3ccccc3N)ccc2O1	·	–	–	·	·	·	·
CCCC(=O)N1CC2(C1)CN(Cc1ccncc1)[C@@H](CO)c1[nH]c3cc(OC)ccc3c12	·	·	–	·	·	·	·
COc1ccccc1-c1ccccc1[C@H]1[C@@H](C#N)N(C(=O)C2CC2)[C@@H]1CO	·	–	–	·	·	·	·
C[C@@H]1CN([C@H](C)CO)C(=O)c2cc(NC(=O)Nc3ccc4c(c3)OCO4)ccc2O[C@@H](C)CCCCO[C@@H]1CN(C)Cc1ccc(C(F)(F)F)cc1	–	·	–	·	·	·	·
C[C@@H]1CN([C@H](C)CO)C(=O)c2cc(NC(=O)C3CCCCC3)ccc2O[C@@H](C)CCCCO[C@@H]1CN(C)S(=O)(=O)c1ccc(Cl)cc1	102	–	-86	104	–	–	–
O=C(C[C@H]1CC[C@@H]2[C@H](COC[C@@H](O)CN2S(=O)(=O)c2cccc(Cl)c2)O1)Nc1ccc(-c2ccccc2)cc1	103	–	–	–	108	52	105
